Assay results published in the supplement of paper PMC12024424.
Counter-ions that a name gives are not always drawn.

System: Staphylococcus aureus Sa2 (MRSA, cystic fibrosis isolate)
Experiment: growth reduction vs untreated control (OD550); higher = stronger antibacterial activity
Settings: 0.1 mM; 24 h
Experimental: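 Single-dose screen of the MedChem Express Drug Repurposing Library (0.1 mM, 1% DMSO) against planktonic MRSA S. aureus Sa2 (CF isolate) in TSB in 96-well plates, 37 °C aerobic, 24 h. Assays were run in triplicate and repeated twice.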

Row | Structure (SMILES) | growth reduction [%]
1 | O=C(NS(=O)(=O)c1ccc(Br)s1)c1ccc(Cl)cc1Cl [Tasisulam] | 100
2 | Nc1ccn([C@@H]2O[C@H](CO)[C@@H](O)C2(F)F)c(=O)n1 [Gemcitabine] | 100
3 | CCc1nc(-c2cccc(C)c2)c(-c2ccnc(NC(=O)c3ccccc3)c2)s1 | 100
4 | O=C(O)c1ccccc1Nc1cccc(C(F)(F)F)c1 [Flufenamic acid] | 93.6
5 | C=CC(=O)Nc1cc(Nc2nccc(-c3cn(C4CC4)c4ccccc34)n2)c(OC)cc1N(C)CCN(C)C [Almonertinib] | 100
6 | Cc1cc(CC(C)CC(C)(C)C)n(O)c(=O)c1 (stereo not given) [Piroctone olamine] | 100
7 | O=c1[nH]c(=O)n([C@H]2C[C@H](O)[C@@H](CO)O2)cc1/C=C/Br [Brivudine] | 100
8 | Cc1c(C)c2c(c(C)c1O)CCC(C)(COc1ccc(CC3SC(=O)NC3=O)cc1)O2 (stereo not given) [Troglitazone] | 97.5
9 | O=C(O)C[C@H]1CCc2c1[nH]c1ccc(OCc3ccc(C4CCCC4)c(C(F)(F)F)c3)cc21 [Etrasimod] | 99
10 | CCCCc1nc(-c2ccc(OCCCN(CC)CC)cc2)cn1-c1ccc(Oc2ccc(Cl)cc2)cc1 [Azeliragon] | 100
11 | C=CC(N)CCC(=O)O (stereo not given) [Vigabatrin (hydrochloride)] | 100
12 | N#CC(c1ccc(Cl)cc1)c1c(Cl)cc(-n2ncc(=O)[nH]c2=O)cc1Cl (stereo not given) [Diclazuril] | 100
13 | CCCCCCCCOc1ccccc1C(=O)Nc1ccc(C(=O)OCC[N+](C)(CC)CC)cc1 [Otilonium (bromide)] | 100
14 | Cc1ccc(C#Cc2ccc(S(=O)(=O)N[C@H](Cc3c[nH]c4ccccc34)C(=O)O)s2)cc1 | 98.4
15 | CC1(S(=O)(=O)O)CC(=O)c2ccccc2C1=O (stereo not given) [Menadione bisulfite (sodium)] | 99.5
16 | CN(CCCCCCCCCCN(C)C(=O)Oc1cccc([N+](C)(C)C)c1)C(=O)Oc1cccc([N+](C)(C)C)c1 [Demecarium Bromide] | 100
17 | Fc1ccc2c(CCNCc3cccc(OCC(F)(F)C(F)F)c3)c[nH]c2c1 [Idalopirdine Hydrochloride] | 100
18 | CCCCOc1nc(N)c2c(n1)N(Cc1cccc(CN3CCCC3)c1)CC(=O)N2 [Vesatolimod] | 100
19 | CNC(=O)c1ccc(Nc2ncc(C(F)(F)F)c(NCc3nccnc3N(C)S(C)(=O)=O)n2)cc1 [Defactinib] | 96.2
20 | COc1cc(C(=O)O)ccc1NC(=O)[C@@H]1N[C@@H](CC(C)(C)C)[C@](C#N)(c2ccc(Cl)cc2F)[C@H]1c1cccc(Cl)c1F [Idasanutlin] | 100

Row | Structure (SMILES) | growth reduction [%]
21 | O=C(O)c1ccc2nc(-c3cc(Cl)cc(Cl)c3)oc2c1 [Tafamidis meglumine] | 93.9
22 | Cc1cn(-c2cc(NC(=O)c3ccc(C)c(Nc4nccc(-c5cccnc5)n4)c3)cc(C(F)(F)F)c2)cn1 [Nilotinib] | 100
23 | C#C[C@]1(O)CC[C@H]2[C@@H]3CCc4cc(OC5CCCC5)ccc4[C@H]3CC[C@@]21C [Quinestrol] | 100
24 | CN1CCCN=C1/C=C/c1cccs1 [Pyrantel (pamoate)] | 91.6
25 | CC(OC(=O)NCC1(CC(=O)O)CCCCC1)OC(=O)C(C)C (stereo not given) [Gabapentin enacarbil] | 90.4
26 | Clc1ccc(CSC(Cn2ccnc2)c2ccc(Cl)cc2Cl)cc1 (stereo not given) [Sulconazole (nitrate)] | 93.4
27 | COCCN1CCC(N(Cc2ccc(-c3ccc(C(F)(F)F)cc3)cc2)C(=O)Cn2c(SCc3cccc(F)c3F)cc(=O)c3ccccc32)CC1 [Rilapladib] | 100
28 | CNCCC(Oc1ccc(C(F)(F)F)cc1)c1ccccc1 (stereo not given) [Fluoxetine (hydrochloride)] | 100
29 | COC(=O)[C@]12CCC(C)(C)C[C@H]1[C@H]1C(=O)C=C3[C@@]4(C)C=C(C#N)C(=O)C(C)(C)[C@@H]4CC[C@@]3(C)[C@]1(C)CC2 [Bardoxolone methyl] | 100
30 | CSc1ccc(OCc2ncc([N+](=O)[O-])n2C)cc1 [Fexinidazole] | 98.5
31 | Cc1cc(C)cc([C@@H]2CCCN2Cc2ccc(Oc3ccc(C(N)=O)cc3F)cc2)c1 [Aticaprant] | 100
32 | COc1cc2ncnc(Nc3ccc(F)c(Cl)c3)c2cc1NC(=O)/C=C/CN1CCCCC1 [Dacomitinib] | 100
33 | Cc1cc(Nc2ncc(Cl)c(Nc3ccccc3S(=O)(=O)C(C)C)n2)c(OC(C)C)cc1C1CCNCC1 [Ceritinib dihydrochloride] | 100
34 | COCCNCc1ccc(-c2cc3nccc(Oc4ccc(NC(=O)C5(C(=O)Nc6ccc(F)cc6)CC5)cc4F)c3s2)nc1 [Sitravatinib] | 100
35 | COc1c(-c2ccc3cc(NS(C)(=O)=O)ccc3c2)cc(-n2ccc(=O)[nH]c2=O)cc1C(C)(C)C [Dasabuvir] | 91.1
36 | COc1cccc2c1C(=O)c1c(O)c3c(c(O)c1C2=O)C[C@@](O)(C(=O)CO)C[C@@H]3O[C@H]1C[C@H](N)[C@H](O)[C@H](C)O1 [Doxorubicin (hydrochloride)] | 96.1
37 | C[C@H]1O[C@@H](n2cc(F)c(=O)[nH]c2=O)[C@H](O)[C@@H]1O [Doxifluridine] | 97.9
38 | CCCCCOc1ccccc1/C(=C\SC)n1ccnc1 [Neticonazole (hydrochloride)] | 100
39 | CN1CCN(c2ccc3nc(-c4c(N)c5c(F)cccc5[nH]c4=O)[nH]c3c2)CC1 [Dovitinib (lactate)] | 96
40 | COc1ccc(C(=O)NC2(C(=O)O)Cc3ccccc3C2)cc1OCCc1cccc(C)c1 | 90.3
